In the library only some 0.63% were active in any assay of this set; here they are far more common.
GALK inh: inhibitors of human galactokinase. Potency, µM (highest dose often 57.5 µM), actives largely listed as inhibitors. Purified GALK, Kinase-Glo residual ATP luminescence. hit rate 0.007% among 270,000. P51570
Target sequence (P51570 whole entry, looked up): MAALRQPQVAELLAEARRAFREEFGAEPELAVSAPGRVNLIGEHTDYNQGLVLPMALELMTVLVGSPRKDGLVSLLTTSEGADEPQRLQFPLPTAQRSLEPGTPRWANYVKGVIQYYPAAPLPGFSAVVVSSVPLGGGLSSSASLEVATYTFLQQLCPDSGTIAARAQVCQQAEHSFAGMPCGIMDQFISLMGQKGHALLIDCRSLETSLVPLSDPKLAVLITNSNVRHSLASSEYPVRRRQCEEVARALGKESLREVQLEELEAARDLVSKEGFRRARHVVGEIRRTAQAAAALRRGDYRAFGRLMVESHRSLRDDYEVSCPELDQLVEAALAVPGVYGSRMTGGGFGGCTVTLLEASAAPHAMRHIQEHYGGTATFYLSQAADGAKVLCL
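Kinase-Glo Plus luminescence measured ATP left after a 1 h room-temperature reaction. The reaction used 5 nM GALK, 100 uM galactose and 35 uM ATP at pH 8.0 (20 mM HEPES, 5 mM MgCl2, 60 mM NaCl, 1 mM DTT, 0.01% BSA).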
aGlu spleen mod: lysosomal alpha-glucosidase (human) modulation; AID 2112; P10253; human spleen homogenate, 4-MU-alpha-glucoside fluorescence; hit rate 0.006% among 240,000; Potency, µM (highest dose often 79.9 µM), most hits filed as inhibitors
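Human spleen homogenate (1 ug) with 4-methylumbelliferyl-alpha-D-glucopyranoside (1 mM final) in 50 mM citrate/phosphate pH 5.0, 0.01% Tween-20; 40 min at 37 C. Stopped at pH 10; 4-MU fluorescence Ex 365/Em 440 nm; AC50 by Hill fit.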
GAA glycogen: GAA glycogen-cleavage inhibition or activation. P10253. recombinant GAA, glycogen substrate, Amplex Red glucose oxidase fluorescence. Potency, µM (titrated, usually from 76.4 µM), hits mostly inhibitors. hit rate 0.38% among 300,000. AID 2100;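 also: the screen sought inhibitors and activators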
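Natural-substrate format: glycogen cleavage by 4 nM human enzyme, glucose read by Amplex Red coupling (Ex 573, Em 610 nm). Normalized to enzyme and no-enzyme controls.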
GAA inh: inhibitors of human lysosomal alpha-glucosidase | Potency, µM (highest dose often 76.9 µM), most hits filed as inhibitors | purified human GAA, 4-MU-alpha-glucoside fluorescence | hit rate 0.005% among 200,000 | P10253
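Enzyme (4 nM final) mixed with compound (up to 77 uM), then 4-MU-alpha-D-pyranoside (400 uM final) added; 20 min at room temperature, pH 5.0. Reaction stopped at pH 10, fluorescence read, AC50 derived by Hill fit.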
PKM2 act: activators of human pyruvate kinase M2; P14618; purified PKM2, Kinase-Glo ATP luminescence, activation; response scale: 0% is enzyme alone, no compound; Potency, µM (highest dose often 57.5 µM), usual class: activators; hit rate 0.34% among 260,000; AID 1631; also: nearly all actives have a fitted effect of over 55% in size
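Purified hPK-M2 (>95% pure) converted ADP (0.1 mM final) to ATP with 0.5 mM PEP in 50 mM imidazole pH7.2, KCl, MgCl2, Tween 20, BSA; 1 h at room temperature. ATP detected by Kinase-Glo luminescence.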
Numbers stand for hits; . = inactive; ? = inconclusive; / = not tested or not shown; ! = not active in a repeat; [ ] = remark or other dose. Calls follow the shape of the dose curve; as a rule, active = well fitted curve in the direction sought with a large enough effect; inconclusive = small, poorly fitted or top-dose-only effect, or another doubt; inactive = no such curve, though single readings can be large; an effect the other way counts as inactive or inconclusive.

SMILES	GALK inh	aGlu spleen mod	GAA glycogen	GAA inh	PKM2 act
Cc1ccc(/C(N)=N/OC(=O)Cc2cccc3ccccc23)cc1	.	.	.	.	25µM
CCn1c(CN2CCCCC2)nc2cc(NC(=O)COc3ccc(C(C)(C)C)cc3)ccc21	/	/	.	/	/
COc1ccccc1N1C(=O)CC(Nc2ccc(N3CCOCC3)cc2)C1=O (centres undefined)	.	.	?	.	.
O=C(CSc1ccc2ccccc2c1)N1CCN(c2ccc(O)cc2)CC1	.	.	16µM	/	.
Cc1ccc(NC(=O)c2cc(-n3cnnc3)ccc2Cl)cc1	.	.	.	.	.
CC(=O)c1ccc2c(c1)Nc1ccccc1S2	.	.	31.4µM	.	.
CC(C)=C1C(=O)NN(c2ccc(F)c(Cl)c2)C1=O	.	.	25µM	.	.
CC(C)NCC(O)Cn1c2c(c3ccccc31)CCc1c-2cnn1-c1ccccc1 (centres undefined)	.	.	31µM	.	.
O=C(NCc1ccco1)/C(=C\c1cccs1)NC(=O)c1ccsc1	.	.	.	.	.
COc1ccc(NC(=O)CSc2nc(C)c3c(c2C#N)CCCC3)cc1	.	.	.	?	.
CC(CCc1ccccc1)NC(=O)CN1CCN(c2ccc(O)cc2)CC1 (centres undefined)	.	.	4.4µM	?	.
Cn1c(-c2ccc(F)cc2)cnc1NCc1ccc(F)cc1	.	.	45µM	.	.
COc1ccc2cc(C#N)c(=O)oc2c1	/	.	/	/	/
COc1ccc(NC(=S)NNc2ccc(S(=O)(=O)Nc3ccccc3C(=O)O)cc2[N+](=O)[O-])cc1	.	.	25µM	/	.
Cc1ccc(C)c(NNC(=O)C(=O)NNc2cc(C)ccc2C)c1	.	.	?	/	.
c1ccc(CCn2nnnc2CN2CCc3ccccc32)cc1	.	.	31.6µM	.	.
N/C(=N\N=C\c1ccc2c(c1)OCO2)SC1CC(=O)N(c2ccc(C(=O)O)cc2)C1=O (centres undefined)	.	.	.	.	35µM
COc1ccccc1N1CCN(S(=O)(=O)c2cc3c(cc2C)NC(=O)CO3)CC1	/	/	.	/	.
COc1cccc(-n2cc(C(=O)Nc3cccc(C(F)(F)F)c3)c3ccccc3c2=O)c1	/	/	.	/	/
COC(=O)C(NC(C)=O)(Nc1sc2c(c1C(N)=O)CCCC2)C(F)(F)F (centres undefined)	.	.	20µM	.	.
O=C1C=CC(=O)N1CCNc1ncc(C(F)(F)F)cc1Cl	.	.	.	.	17.8µM
COc1cccc(NC(=O)CSc2nc3n[nH]c(C)c3c(=N)n2-c2cccc(OC)c2)c1	.	.	.	?	25µM
Cc1cccc(/C(N)=N/OC(=O)Cc2cccc3ccccc23)c1	.	.	.	.	.
O=C(COc1ccc2ccccc2c1)N1CCN(c2ccccc2O)CC1	.	.	14µM	.	.
CN1c2ccccc2C(C)(C)[C@]12C=Cc1cc(O)ccc1O2	.	.	7.9µM	.	.
SMILES	GALK inh	aGlu spleen mod	GAA glycogen	GAA inh	PKM2 act
CCn1cc(S(=O)(=O)c2ccc(C)cc2)[nH]c1=O	.	.	.	.	.
N#Cc1ccc(NCCc2ccccn2)c([N+](=O)[O-])c1	/	.	.	.	14µM
CCOc1ccc(OCC)c(NC(=O)c2nnn(CC(=O)Nc3ccc(C)cc3C)c2N)c1	/	/	.	/	/
CCc1cccc(C)c1Nc1c(-c2ccc(N(C)C)cc2)nc2cnccn12	/	/	10µM	/	/
CCCc1cc(=O)[nH]c(Nc2ccc(Cl)cc2)n1	.	.	.	.	.
O=C(CCCn1c(SCC(=O)NC2CCCCC2)nc2ccccc2c1=O)NCC1CCCO1 (centres undefined)	.	.	.	.	.
CC(C)C(=O)c1ccc(O)c(O)c1	.	.	7.1µM	/	.
Cn1c(CSc2nnc(SCc3ccccc3)s2)nc2ccccc21	.	.	.	?	18µM
COc1ccccc1CNc1n[nH]c(NCc2ccccc2OC)n1	.	.	25µM	.	.
Cc1ccc(S(=O)(=O)N2CCN(C(=O)CSc3ccc(F)cc3)CC2)cc1	.	/	.	/	12.6µM
Oc1ccc(/C=N/Nc2nccnc2Cl)cc1	.	.	11µM	.	.
Cc1cc(N2C(=O)C=CC2=O)c([N+](=O)[O-])cc1C	.	.	.	.	5.6µM
Cc1ccc(N/C=C/C(=O)C(C)(C)C)c(O)c1	.	.	39.5µM	.	.
Clc1ccc2nc(CSc3ncn[nH]3)cn2c1	.	.	.	.	?
CCN(C(=O)c1cn(CC(C)C)c(=O)c2cc(OC)c(OC)cc12)c1cc(OC)ccc1OC	/	/	.	/	/
COC(=O)CCCCCNc1ccc(C(=O)OC)cc1N	.	.	22µM	?	.
CC(C)CC(=O)N1CCN(S(=O)(=O)c2ccc(F)cc2)CC1	.	.	.	.	.
CN(c1ccccc1)S(=O)(=O)c1ccc(C(=O)NCc2cccs2)cc1	.	.	.	/	.
Cc1ccc(CNc2ncc(-c3ccc4c(c3)OCO4)n2C)cc1	.	.	20µM	.	.
CC(C)c1ccc(NC(=O)[C@H]2O[C@@H]3OC(C)(C)O[C@@H]3[C@H]3OC(C)(C)O[C@H]32)cc1	/	/	.	/	/
COc1ccc(Cl)cc1NC(=O)CN1C(=O)CSc2ccc(S(=O)(=O)N3CCCC3)cc21	/	/	.	/	/
Cc1ccc(C)c(NC(=O)C2CCCN(S(=O)(=O)c3cccc4nsnc34)C2)c1 (centres undefined)	/	/	.	/	/
COc1ccc2[nH]cc(/C=N/NS(=O)(=O)c3ccc(C)cc3)c2c1	.	.	?	/	.
COc1ccccc1S(=O)(=O)Nc1ccc(-c2nnc3n2CCCCC3)cc1	.	.	.	.	20µM
c1ccc(CSc2ncnc3ccccc23)cc1	.	.	.	.	.
SMILES	GALK inh	aGlu spleen mod	GAA glycogen	GAA inh	PKM2 act
Cc1ccc(C)c(NNC(N)=S)c1	.	.	9.92µM	.	.
COc1ccc(Cl)cc1NC(=O)Cc1coc2c(C)c(C)ccc12	/	/	.	/	/
CC(C)OCCCNC(=O)c1cc2c(-c3ccc(Cl)cc3)nn(C)c2s1	/	/	.	/	/
O=C(c1ccc2ccccc2c1)N1CCN(c2ccccn2)CC1	.	/	.	/	.[11.5 µM]
COc1ccc(C(=O)O)c(O)c1OC	/	.	/	/	/
COc1cccc(NC(=O)C2CCCN(c3nnc(-n4c(C)ccc4C)s3)C2)c1 (centres undefined)	/	/	.	/	/
Cc1ccc(S(=O)(=O)N2CCN(C(=O)CCn3nc(C)c(C)c3C)CC2)cc1	.	/	/	/	14µM
CC(C)CC(=O)N1CCN(S(=O)(=O)c2ccc(Cl)cc2)CC1	.	.	.	.	.
CC(C)C1=Nc2cccc3cccc(c23)N1	.	.	25µM	?	.

Bioassay records as filed in PubChem.
